The full list was thinned out, with hits kept by preference.
Sfp inh – inhibitors of Bacillus subtilis Sfp phosphopantetheinyl transferase. Potency, µM, for inactives: largest response in the series, negative = inhibition, usual class: inhibitors. 310,000 compounds, 3.5% hits. Q9F4F7. Biochemical Sfp PPTase activity, qHTS. AID 1490;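 note: the enzyme is Sfp with the accession as filed and its product quenches rhodamine fluorescence; 0% = enzyme reaction without inhibitor and -100% = no enzyme wells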
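Sfp 15 nM + cpd, 15 min RT; start w/ rhodamine-CoA 5 uM, BHQ-2-YbbR 12.5 uM (final); 50 mM Hepes pH 7.6, 10 mM MgCl2, 0.01% NP-40, 0.01% BSA; read 525/598 nm at 0 and 30 min.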
G9a inh – G9a (human) methyltransferase inhibition; G9a H3K9 monomethylation, AlphaScreen, 2 h; Potency, µM (series often up to 102 µM), inactives show top-dose activity, negative = inhibition, usual class: inhibitors; 350,000 compounds, 8.8% hits; AID 504332; note: % is set by controls: 0 for no effect and ±100 for the full control effect; nearly all actives have a fitted effect of over 75% in size
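Signal arises when biotinylated H3K9 peptide, once monomethylated, bridges streptavidin donor and antibody-captured acceptor beads. Enzyme at 20 nM was preincubated 15 min with test compounds; peptide 500 nM and SAM 20 uM then reacted for 2 h.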
VDR inh – blocks the human vitamin D receptor; Potency, µM, without a hit: max response, negative = inhibition, actives largely listed as inhibitors; 400,000 compounds, 0.93% hits; P11473; VDR-SRC2-3 peptide fluorescence polarization, 2 h; note: % is set by controls: 0 for no effect and ±100 for the full control effect
Target sequence (P11473 whole entry, looked up): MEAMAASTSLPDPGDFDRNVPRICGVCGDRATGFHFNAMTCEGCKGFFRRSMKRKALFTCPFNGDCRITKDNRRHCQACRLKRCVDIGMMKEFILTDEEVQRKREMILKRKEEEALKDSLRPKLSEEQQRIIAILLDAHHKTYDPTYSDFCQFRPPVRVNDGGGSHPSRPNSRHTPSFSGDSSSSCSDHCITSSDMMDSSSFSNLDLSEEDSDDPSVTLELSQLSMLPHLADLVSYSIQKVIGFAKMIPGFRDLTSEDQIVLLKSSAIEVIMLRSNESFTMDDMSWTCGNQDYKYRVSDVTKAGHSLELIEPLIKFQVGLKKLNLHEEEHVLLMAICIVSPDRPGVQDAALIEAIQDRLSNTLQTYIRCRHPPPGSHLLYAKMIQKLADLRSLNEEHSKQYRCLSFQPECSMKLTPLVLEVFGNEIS
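Two reagent solutions held at 4 deg C in the dark were dispensed, compounds pinned at 23 nl, and the mixture incubated 2 h at room temperature. Read-out: fluorescence polarization of VDR–SRC2-3 peptide binding.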
ALOX12 inh – inhibitors of human 12S-lipoxygenase ALOX12. 580,000 compounds, 1.1% hits. AID 1671190. Potency, µM (titrated, usually from 108 µM), without a hit: at the top dose activity change, negative = inhibition, hits mostly inhibitors. P18054. purified 12hLO, xylenol orange hydroperoxide absorbance; note: % is set by controls: 0 for no effect and ±100 for the full control effect
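Purified human 12hLO (150 nM final) in 25 mM Hepes, 0.01% Triton X-100, pH 7.0 was preincubated 15 min at room temperature with compound. Then 40 uM arachidonic acid was added, 30 min. Hydroperoxide was read by Fe-XO absorbance ratio 573/405 nm.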
Glioma ERSR ind – inducers of ER stress response in human glioma cells; U87-MG GRP78 promoter luciferase reporter, 16 h; Potency, µM, for the others: at the highest dose activation, actives largely listed as activators; 420,000 compounds, 0.02% hits; note: series mostly up to about 76 µM; % of control where 0% means no effect; nearly all actives have a fitted effect of over 35% in size
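ERSR induction read as luciferase luminescence (Bright-Glo, 10 min at room temperature) in stably transfected human U87-MG glioma cells exposed to compounds for 16 h, using GRP78 as sensor.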
An asterisk follows results filed as active; u = inconclusive; x = not tested or not shown; [ ] = remark or other dose. Calls come from the whole dose curve; as a rule, active = well fitted curve in the direction sought with a large enough effect; inconclusive = small, poorly fitted or top-dose-only effect, or another doubt; inactive = no such curve, though single readings can be large; an effect the other way counts as inactive or inconclusive. Potency is the fitted concentration of half-maximal effect.

SMILES	Sfp inh	G9a inh	VDR inh	ALOX12 inh	Glioma ERSR ind
C=CCN(CC=C)C(=O)/C=C/c1csc(C)n1	x	x	x	-20.5%	x
CCCCOC(=O)C(C)OC(=O)CCC (configuration not stated)	x	x	x	-6.8%[176 µM]	x
Cc1ccc(S(=O)(=O)N2CCC(N3CCC(C)CC3)CC2)cc1	-7.8%	25.1µM*	0.4%	u	-2.9%
O=C1SC(SC(=Nc2ccccc2)Nc2ccccc2)C(=O)N1c1ccccc1 (configuration not stated)	-19.5%	44.7µM*	89.1µM*	-28.3%	2.3%
COc1ccc(Nc2oc(-c3cccc(C)c3)nc2C#N)cc1	x	x	x	5.8%	x
O=C(NC(=S)Nc1ccc2[nH]ncc2c1)c1ccccc1	-2.3%	u	7.2%	30.2%	-1.1%
COc1ccc(Cc2nc(=S)[nH][nH]2)cc1Br	35.5µM*	-117.5%	-10.6%	u	-3.7%
O=C(NC1CCCCCC1)C(=O)NC1CC1	4.2%	x	-5.8%	7.2%	0.5%
O=C(c1ccco1)N1CCN(C(c2ccccc2Cl)c2nnnn2Cc2ccco2)CC1 (configuration not stated)	50.1µM*	-21.0%[59 µM]	-0.4%	u	-1.0%
CCOC(=O)c1cnc2ccc(OC)cc2c1Nc1ccc(OC)cc1	x	x	x	-0.4%	x
COC(=O)c1ccc(C)c(N(CCO)CCO)c1	-4.5%	25.1µM*	5.7%	-18.5%	-2.8%
COc1cc(/C=C2/C(=N)N3C(=NC2=O)SN=C3S(=O)(=O)C(C)C)ccc1OC(=O)c1ccco1	-1.8%	39.8µM*	u	u	-3.5%
CC(=O)C1=C(O)C(=CC=Cc2ccccc2)OC1=O	x	x	x	15.8µM*	-3.5%
O=S(Cc1ccccc1)Cc1c(Cl)cccc1Cl (configuration not stated)	x	x	x	-6.4%	x
CCCCN(C(=O)CSc1nnc(-c2ccc(OC)cc2)n1C(C)C)c1c(N)n(Cc2ccccc2)c(=O)[nH]c1=O	16.5%	10µM*	1.8%	-17.0%	-2.1%
O=[S+]1([O-])NCC2(CCCN(Cc3ccc(C(F)(F)F)cc3)C2)Nc2ccccc21 (configuration not stated)	x	x	x	33.2%	x
CCOC(=O)CSc1ncn(-c2nc(NC)nc(N(C)C)n2)n1	x	x	x	-13.6%	x
Cc1nn(-c2ccccc2)c(Cl)c1C(=O)OCC(=O)NCCc1ccc(S(N)(=O)=O)cc1	x	50.1µM*	-2.9%	-20.8%	-5.0%
CC(C)C(C)NC(=O)COC(=O)c1cccc(C(=O)OCC(=O)NC(C)C(C)C)n1 (configuration not stated)	1.5%	10µM*	1.2%	-0.1%	-2.8%
CC(=O)c1c(N2CCN(Cc3ccccc3)CC2)[nH]c(-c2ccccc2)nc1=S	11.1%	70.8µM*	21.8%	39.8µM*	-0.3%
CCCNC(=O)CSc1nc2ccsc2c(=O)n1C	x	x	x	84.2%	x
COCCn1c(C)cnc1CC1CCCN(Cc2ccc(F)c(F)c2)C1 (configuration not stated)	x	x	x	76.9%	x
COc1ccccc1CNC(=O)CSc1ccsc1[N+](=O)[O-]	-6.0%	50.1µM*	-10.4%	-4.0%	1.0%
COc1cc(O)c(C(=O)/C=C/c2ccccc2)c(OC)c1	-22.6%	u	14.1µM*	-6.2%	u
CC(CCc1ccco1)NC(=O)CCc1nnc2ccc(N3CCC4(CC3)OCCO4)nn12 (configuration not stated)	x	x	x	-66.8%	x
SMILES	Sfp inh	G9a inh	VDR inh	ALOX12 inh	Glioma ERSR ind
CC1CCN(C(=O)CSc2nnc(Cc3cccn3C)n2CCc2ccccc2)CC1	6.1%	44.7µM*	-21.6%	268.8%	2.0%
CC1(C)C(c2cccs2)=[N+]([O-])C2(CCCCC/C2=N\O)N1O (configuration not stated)	-2.0%	-48.5%[59 µM]	-9.5%	0.0%	-3.1%
COc1ccc(C(=O)NC(=S)NNC(=O)CNC(=O)C2CCCCC2)cc1	-22.5%	8.91µM*	2.6%	u	5.4%
Cc1nc(C)c(C(=O)N2CCC[C@H](n3c(=O)n(Cc4ccccc4)c4cccnc43)C2)s1	x	x	x	50.9%	x
CC(=O)/C(C=Nc1cc(C(F)(F)F)ccc1Cl)=C(/C)O	x	x	x	-24.5%	x
CC(C)CC(NC(=O)CC(C)(C)CC(=O)O)c1ccccc1 (configuration not stated)	x	x	x	-3.5%	x
CCCn1c(SCc2ccc(Cl)cc2)nc2c1c(=O)[nH]c(=O)n2C	8.3%	50.1µM*	-21.9%	-4.9%	2.8%
COc1cc(-c2nn3c(-c4cc(-c5ccccc5)n[nH]4)nnc3s2)cc(OC)c1OC	x	x	-13.4%	x	0.2%
Cc1nc(C#N)c(NCC(c2cccs2)N2CCOCC2)o1 (configuration not stated)	x	x	x	-22.9%	x
CS(=O)(=O)N1N=C(c2ccco2)CC1c1ccccc1 (configuration not stated)	-18.6%	u	-12.2%	-10.5%	-0.2%
CCOc1ccc(S(=O)(=O)N(CC(=O)N2CCC(C(N)=O)CC2)c2ccccc2)cc1	x	x	x	-2.5%	x
O=[N+]([O-])c1ccc(C2=NN(CCO)C(=Nc3ccc(OC(F)(F)F)cc3)SC2)cc1	-19.0%	15.8µM*	-6.3%	0.0%	-2.2%
CCn1cc(C(=O)OCC(=O)Nc2cccc(Cl)c2C)c(=O)c2ccc(C)nc21	x	-45.5%[59 µM]	-20.9%	-30.6%	-2.0%
CCOc1ccc(CCNC(=O)C2CC=CCC2C(=O)OC(C)C)cc1OCC (configuration not stated)	11.6%	13.3%	0.1%	-6.4%	6.9%
N#CC1=C(N)SC(N)=C(C#N)C1c1ccoc1	-78.8%	2µM*	x	x	x
S=C(Nc1ccc2cn[nH]c2c1)Nc1ccc(Cl)cc1Cl	15.8µM*	28.2µM*	u	u	-5.0%
O=C(CSc1nnc(-c2ccco2)n1CC1CCCO1)N1CCCCC1 (configuration not stated)	1.8%	u	-12.6%	5.0%	-4.5%
CC(=O)c1cccc(S(=O)(=O)NCCC(=O)NC(C)C)c1	x	x	x	-3.7%	x
COCCn1c(SCc2ccc(Cl)cc2)nc2c1c(=O)[nH]c(=O)n2C	x	x	-1.4%	0.0%	-5.3%

Source: PubChem BioAssay
